Laboratory results: PubChem BioAssay (NCATS)
Where “and” joins values, the source holds several entries; their conditions need not be identical. Identical values can stand only once. Records with an inconclusive call do not appear. Unmarked numbers belong to inactive results. Calls of active or inactive are those of the source. The call rests on the fitted dose curve; in most records, active means well fitted curve in the direction sought with a large enough effect in the repeat runs; inconclusive means weak or mixed curves; inactive means no such curve, though single readings can be large; an effect the other way counts as inactive or inconclusive.
Further: nearly all actives have a fitted effect of over 55% in size.
On the % scale 0 is the no-effect control and ±100 the full control effect; potency means the concentration at half of the fitted maximal effect.

These compounds were tested against Cytochrome P450 2D6 (Homo sapiens) (UniProt P10635) (assay: Cytochrome P450 family 2 subfamily D member 6 (CYP2D6) small molecule antagonists: luciferase biochemical (cell-free) qHTS assay (AID 1645840)). Settings: P450-Glo CYP2D6 enzyme, luciferin luminescence, 1 h; series mostly up to 57.4 µM; activity change, negative = inhibition: at the top concentration.
Sequence of Cytochrome P450 2D6 (Homo sapiens) (P10635 whole entry, looked up): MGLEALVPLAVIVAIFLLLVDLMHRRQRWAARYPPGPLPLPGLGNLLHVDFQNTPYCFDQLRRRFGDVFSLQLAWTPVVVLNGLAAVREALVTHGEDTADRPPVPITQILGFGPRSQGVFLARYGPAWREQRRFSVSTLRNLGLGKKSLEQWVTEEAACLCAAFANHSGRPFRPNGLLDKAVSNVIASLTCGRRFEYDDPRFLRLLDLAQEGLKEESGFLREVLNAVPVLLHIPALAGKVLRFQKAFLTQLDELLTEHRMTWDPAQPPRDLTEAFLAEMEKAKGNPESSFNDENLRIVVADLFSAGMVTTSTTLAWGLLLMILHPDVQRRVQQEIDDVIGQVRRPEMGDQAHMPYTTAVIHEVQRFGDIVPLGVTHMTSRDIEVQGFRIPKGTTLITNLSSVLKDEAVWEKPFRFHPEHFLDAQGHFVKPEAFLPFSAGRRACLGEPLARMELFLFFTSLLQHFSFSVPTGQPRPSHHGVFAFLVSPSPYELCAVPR
Procedure, shortened: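 P450-Glo luminescent screen: recombinant CYP2D6 enzyme–proluciferin substrate mix preincubated with compound 10 min at room temperature, then NADPH regeneration added for 1 h at room temperature. Detection reagent added for 20 min; luciferin light read as relative luminescence units.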
`CCCCN1C[C@H](O)[C@@H](O)[C@H](O)[C@H]1CO` was tested, and the “activity change, negative = inhibition” value was 9.58%. With `CN(C)CCC[C@@]1(c2ccc(F)cc2)OCc2cc(C#N)ccc21` the Potency was 13.8 µM (active) and 12 µM (active). With `CCO[C@@H]1O[C@H](C(COCc2ccccc2)OCc2ccccc2)[C@H](OCc2ccccc2)[C@H]1O` (some centres not stated) the Potency was 11 µM (active). `CCNC(=O)NCc1cccc(Cl)c1` was tested, and the “activity change, negative = inhibition” value was 1.84%. In the case of `Nc1nc(Cl)nc2c1ncn2[C@@H]1O[C@H](CO)[C@@H](O)[C@@H]1F`, the Potency is reported as “inactive”. In the case of `O=C(N/N=C/c1ccc([N+](=O)[O-])o1)c1ccc(O)cc1`, the Potency is reported as 3.89 µM (active). In the case of `OC[C@H]1O[C@@H]2O[C@H]3[C@H](O)[C@@H](O)[C@@H](O[C@H]4[C@H](O)[C@@H](O)[C@@H](O[C@H]5[C@H](O)[C@@H](O)[C@@H](O[C@H]6[C@H](O)[C@@H](O)[C@@H](O[C@H]7[C@H](O)[C@@H](O)[C@@H](O[C@H]8[C@H](O)[C@@H](O)[C@@H](O[C@H]1[C@H](O)[C@H]2O)O[C@@H]8CO)O[C@@H]7CO)O[C@@H]6CO)O[C@@H]5CO)O[C@@H]4CO)O[C@@H]3CO`, the “activity change, negative = inhibition” value is reported as 3.54%. For `O=C(O)CCc1nc2ccccc2[nH]1`, the “activity change, negative = inhibition” value was -6.76%. For `CCCCCCCCCCCCCCC[C@H](O)[C@@H](N)CO`, the Potency was 9.77 µM (active). `NCCNC(=O)c1ccc(Cl)cn1` was tested, and the “activity change, negative = inhibition” value was 0.0586%. In the case of `CCN(CC)CCOc1ccc2c(c1)C(=O)c1cc(OCCN(CC)CC)ccc1-2`, the “activity change, negative = inhibition” value is reported as -11%. In the case of `CCCCCCCCCCCCCC[N+](C)(C)Cc1ccccc1`, the Potency is reported as 0.347 µM (active). With `CC[C@]12CCCN3CCc4c(n(c5ccccc45)C(=O)C1)[C@@H]32` the Potency was 0.0871 µM (active). `CCCCCN=C(N)N/N=C/c1c[nH]c2ccc(OC)cc12` was tested, and the Potency was 0.219 µM (active). For `O=C(O)C(Cc1cc(I)c(O)c(I)c1)c1ccccc1` (configuration not stated), the Potency was “inactive”. For `CC(=O)OCC1=C(C(=O)O)N2C(=O)[C@@H](NC(=O)CSc3ccncc3)[C@H]2SC1`, the Potency was 13.8 µM (active). In the case of `O=C(CN1CCN(Cc2ccc3c(c2)OCO3)CC1)N1c2ccccc2Sc2ccccc21`, the Potency is reported as 0.195 µM (active). In the case of `CCOc1ccc(NC(C)=O)cc1`, the “activity change, negative = inhibition” value is reported as -7.18%. In the case of `C[N+]1(CC2COC(c3ccccc3)(C3CCCCC3)O2)CCCCC1` (configuration not stated), the Potency is reported as 1.55 µM (active). For `CCOC(=O)[C@H](CCc1ccccc1)N[C@@H](C)C(=O)N1[C@H](C(=O)O)C[C@@H]2CCC[C@@H]21`, the “activity change, negative = inhibition” value was 1.92%. With `Cl/C(=C\n1cncn1)c1ccc(Cl)cc1Cl` the Potency was 4.9 µM (active). `N/C(=N\N=C\c1ccc(Cl)cc1)N/N=C/c1ccc(Cl)cc1` was tested, and the Potency was 15.5 µM (active). For `C[C@@]12C(=O)OC(=O)[C@]1(C)C1CCC2O1`, the “activity change, negative = inhibition” value was -1.74%. In the case of `CCN(CC)CCOc1ccccc1C(=O)CCc1ccccc1`, the Potency is reported as 0.11 µM (active). In the case of `O=C1C(O)=C(O)C(=O)C(O)=C1O`, the “activity change, negative = inhibition” value is reported as 0.2%. For `C[C@@H](O)[C@H]1C(=O)N2C(C(=O)O)=C(S[C@@H]3CN[C@H](CNS(N)(=O)=O)C3)[C@H](C)[C@H]12`, the “activity change, negative = inhibition” value was -24%. In the case of `Oc1c(Cl)cc(Cl)c(Cl)c1Cc1c(O)c(Cl)cc(Cl)c1Cl`, the Potency is reported as 13.8 µM (active). For `CC(C)[C@@H]1CC[C@@H](C)CC1=O`, the “activity change, negative = inhibition” value was -1.43%.

The compounds below were run against Cytochrome P450 2C9 (Homo sapiens) (UniProt P11712) (assay: Cytochrome P450 family 2 subfamily C member 9 (CYP2C9) small molecule antagonists: luciferase biochemical (cell-free) qHTS assay (AID 1645842)). Settings: P450-Glo CYP2C9 enzyme assay, luciferin luminescence; series mostly up to 57.4 µM; activity change, negative = inhibition: at the top concentration.
Sequence of Cytochrome P450 2C9 (Homo sapiens) (P11712 whole entry, looked up): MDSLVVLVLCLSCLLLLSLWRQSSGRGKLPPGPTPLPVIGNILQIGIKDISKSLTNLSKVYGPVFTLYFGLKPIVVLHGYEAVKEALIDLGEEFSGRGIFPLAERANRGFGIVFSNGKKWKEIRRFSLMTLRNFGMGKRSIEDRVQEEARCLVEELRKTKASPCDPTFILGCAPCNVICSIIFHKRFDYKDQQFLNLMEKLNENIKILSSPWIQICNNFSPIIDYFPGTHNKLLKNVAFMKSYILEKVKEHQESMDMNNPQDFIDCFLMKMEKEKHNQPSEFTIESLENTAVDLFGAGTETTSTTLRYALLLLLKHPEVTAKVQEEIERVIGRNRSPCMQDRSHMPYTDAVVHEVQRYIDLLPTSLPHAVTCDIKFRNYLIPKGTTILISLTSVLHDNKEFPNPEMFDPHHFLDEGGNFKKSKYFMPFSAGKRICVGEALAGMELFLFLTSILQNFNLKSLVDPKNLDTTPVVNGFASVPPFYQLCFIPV
Procedure, shortened: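 Luminescence, after 20 min with luciferin detection reagent, reflected CYP2C9 turnover during a 1 h NADPH-driven reaction at 37C. Enzyme-substrate mix contained 0.4% bovine serum albumin and was preincubated with compound 10 min at room temperature.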
For `CCCCN1C[C@H](O)[C@@H](O)[C@H](O)[C@H]1CO`, the “activity change, negative = inhibition” value was 8.23%. With `CN(C)CCC[C@@]1(c2ccc(F)cc2)OCc2cc(C#N)ccc21` the Potency was “inactive”. `CCNC(=O)NCc1cccc(Cl)c1` was tested, and the “activity change, negative = inhibition” value was 5.05%. `Nc1nc(Cl)nc2c1ncn2[C@@H]1O[C@H](CO)[C@@H](O)[C@@H]1F` was tested, and the Potency was “inactive”. For `OC[C@H]1O[C@@H]2O[C@H]3[C@H](O)[C@@H](O)[C@@H](O[C@H]4[C@H](O)[C@@H](O)[C@@H](O[C@H]5[C@H](O)[C@@H](O)[C@@H](O[C@H]6[C@H](O)[C@@H](O)[C@@H](O[C@H]7[C@H](O)[C@@H](O)[C@@H](O[C@H]8[C@H](O)[C@@H](O)[C@@H](O[C@H]1[C@H](O)[C@H]2O)O[C@@H]8CO)O[C@@H]7CO)O[C@@H]6CO)O[C@@H]5CO)O[C@@H]4CO)O[C@@H]3CO`, the “activity change, negative = inhibition” value was 2.47%. With `O=C(O)CCc1nc2ccccc2[nH]1` the “activity change, negative = inhibition” value was 21.5%. In the case of `CCCCCCCCCCCCCCC[C@H](O)[C@@H](N)CO`, the “activity change, negative = inhibition” value is reported as 16.4%. For `NCCNC(=O)c1ccc(Cl)cn1`, the “activity change, negative = inhibition” value was 2.53%. In the case of `CCN(CC)CCOc1ccc2c(c1)C(=O)c1cc(OCCN(CC)CC)ccc1-2`, the “activity change, negative = inhibition” value is reported as -0.376%. With `NS(=O)(=O)c1cc2c(cc1Cl)NC(CC1CCCC1)NS2(=O)=O` (configuration not stated) the “activity change, negative = inhibition” value was 4.59%. `CCCCCN=C(N)N/N=C/c1c[nH]c2ccc(OC)cc12` was tested, and the “activity change, negative = inhibition” value was -1.04%. In the case of `O=C(O)C(Cc1cc(I)c(O)c(I)c1)c1ccccc1` (configuration not stated), the Potency is reported as 15.1 µM (active) and 11 µM (active). In the case of `CCc1oc2ccccc2c1C(=O)c1cc(I)c(O)c(I)c1`, the Potency is reported as 0.347 µM (active). In the case of `CC(=O)OCC1=C(C(=O)O)N2C(=O)[C@@H](NC(=O)CSc3ccncc3)[C@H]2SC1`, the Potency is reported as 11 µM (active). In the case of `O=C(CN1CCN(Cc2ccc3c(c2)OCO3)CC1)N1c2ccccc2Sc2ccccc21`, the Potency is reported as 7.76 µM (active). For `CCOc1ccc(NC(C)=O)cc1`, the “activity change, negative = inhibition” value was 6.5%. With `C[N+]1(CC2COC(c3ccccc3)(C3CCCCC3)O2)CCCCC1` (configuration not stated) the “activity change, negative = inhibition” value was 8.23%. In the case of `CCOC(=O)[C@H](CCc1ccccc1)N[C@@H](C)C(=O)N1[C@H](C(=O)O)C[C@@H]2CCC[C@@H]21`, the “activity change, negative = inhibition” value is reported as -9.33%. In the case of `N/C(=N\N=C\c1ccc(Cl)cc1)N/N=C/c1ccc(Cl)cc1`, the Potency is reported as 13.8 µM (active). `C[C@@]12C(=O)OC(=O)[C@]1(C)C1CCC2O1` was tested, and the “activity change, negative = inhibition” value was 3.09%. `O=C1C(O)=C(O)C(=O)C(O)=C1O` was tested, and the “activity change, negative = inhibition” value was 1.53%. For `C=C1c2cccc(O)c2C(O)=C2C(=O)[C@]3(O)C(O)=C(C(N)=O)C(=O)[C@@H](N(C)C)[C@@H]3[C@@H](O)[C@H]12`, the “activity change, negative = inhibition” value was 0.599%. `Oc1c(Cl)cc(Cl)c(Cl)c1Cc1c(O)c(Cl)cc(Cl)c1Cl` was tested, and the Potency was 1.55 µM (active). `CC(C)[C@@H]1CC[C@@H](C)CC1=O` was tested, and the “activity change, negative = inhibition” value was 5.39%.
